# Screening data (PubChem BioAssay)
# BoNT F protease: blocks Botulinum neurotoxin F light chain protease | Multiplex microsphere protease cleavage assay, flow cytometry | inhibition, % at 10 µM | 360,000 compounds, 0.22% hits; in the data active = inhibition above about 35%, passing the limit was not always enough; inconclusive = no clear call, values can overlap the other calls; also: plate controls were buffer without enzyme for full effect and enzyme alone for no effect
# Bead autofluor: counter-screen for toxin protease inhibitors: compound fluorescence; AID 624483; fluorescence intensity (concentration not given with the values); 360,000 compounds, 3.1% hits; compound autofluorescence counterscreen, microsphere flow cytometry; stronger effect = higher value; in the data active = fluorescence intensity above about 16000; inconclusive = no clear call, values can overlap the other calls
# VHR inh abs: blocks human VHR1 dual specificity phosphatase; recombinant VHR phosphatase, pNPP absorbance; AID 1654; 290,000 compounds, 0.52% hits; inhibition, % at 13.3 µM; in the data active = inhibition above about 50%
# MazF activator: MazEF (E. coli) toxin RNase activation; 350,000 compounds, 0.32% hits; FAM/BHQ RNA-DNA oligo cleavage fluorescence, 5 h; activation, % at 20 µM; AID 504720; P0AE70; in the data active = activation above about 50%
# Anthrax LF prot: blocks Bacillus anthracis lethal factor protease; P15917; inhibition, % at 10 µM; 360,000 compounds, 0.12% hits; multiplex microsphere protease cleavage assay, LF; also: plate controls were buffer without enzyme for full effect and enzyme alone for no effect
# BoNT-A LC inh2: BoNT A light chain protease inhibition. multiplex microsphere protease substrate cleavage, flow cytometry. inhibition, % at 10 µM. 360,000 compounds, 0.17% hits. AID 588499; also: plate controls were buffer without enzyme for full effect and enzyme alone for no effect
# BoNT-A LC CP1: inhibitors of Botulinum neurotoxin A light chain protease; inhibition, % at 10 µM; 720 compounds, 3% hits; multiplex microsphere protease assay, flow cytometry; shares compounds with BoNT F protease; in the data active = inhibition above about 32%
# BoNT-F LC CP1: BoNT/F light chain protease inhibition | shares compounds with BoNT F protease | multiplex microsphere protease cleavage assay, flow cytometry | inhibition, % at 10 µM | 720 tested, under 10 active; call rule not given here
# LF protease CP1: blocks anthrax lethal factor protease. AID 602142. inhibition, % at 10 µM. multiplex microsphere protease cleavage assay, LF. 720 tested, under 10 active. shares compounds with BoNT F protease; call rule not given here
# Numbers without * were called inactive; ? = inconclusive; · = not tested or not shown. A selection: hits, their analogues and other compounds. The true share with any hit is near 4.1%. Rule as the data show it, unless noted: active = inhibition above about 30%; inconclusive = no clear call, values can overlap the other calls; inactive = below that.
SMILES,BoNT F protease,Bead autofluor,VHR inh abs,MazF activator,Anthrax LF prot,BoNT-A LC inh2,BoNT-A LC CP1,BoNT-F LC CP1,LF protease CP1
COCCCn1c(C)nnc1SCC(=O)NNC(=O)COc1ccc(Cl)cc1,7,3611,20,5,12,1,·,·,·
S=c1[nH]nc(C2CCCCC2)n1/N=C/c1ccncc1,-4,2669,15,7,-1,0,·,·,·
Cc1ccc(Nc2nc(C)cc(C)n2)c(Br)c1,35*,9927,-6,-1,-23,32*,0,-4,-2
CC(C)(C)c1ccc(CS(=O)CC(O)CO)cc1 (stereo not drawn),1,2145,-4,2,-2,0,·,·,·
O=C(Nc1ccccc1)c1ccc(S(=O)(=O)N(CCO)CCO)cc1,24,4639,6,3,2,1,·,·,·
Cc1ccc(CSC2=Nc3ccccc3C3=NC(=O)CN23)cc1,36*,4461,14,-6,-8,4,0,-2,2
COc1ccc(Cc2nnc(NC(=O)c3ccc(OC)c(OC)c3)s2)cc1OC,-8,4416,12,8,-1,-1,·,·,·
Cc1ccc(CNC(=O)c2ccc(S(=O)(=O)N3CCCC3)cc2)cc1,-1,3850,·,3,1,0,·,·,·
CC(=O)N(C)c1ccc(C=C2C=Cc3ccccc32)cc1,-8,3285,·,-6,-4,0,·,·,·
Fc1ccc(-c2ncc3ccccn23)cc1,-1,4490,-13,-2,15,36*,2,0,0
COc1ccc(N(C(=O)c2snc(C(N)=O)c2N)C(C(=O)NCC2CCCO2)c2ccc3ncccc3c2)cc1OC (stereo not drawn),38*,3435,-15,-2,1,-2,0,-7,1
CCCn1c(N)c(C(=O)CN(C)CC(=O)Nc2ccc(F)cc2)c(=O)[nH]c1=O,0,3897,·,7,-1,0,·,·,·
COc1ccc(N2CCN(C(=O)CNC(=O)Cn3cnc4sc(C)c(C)c4c3=O)CC2)cc1,-7,4114,18,9,-2,1,·,·,·
Cc1[nH]c2ccccc2c1/C=N/Nc1ccc([N+](=O)[O-])cc1,-136,2996,5,18,-25,2,·,·,·
Cn1c(=O)n(C)c2cc(S(=O)(=O)N3CCN(c4ccccc4)CC3)ccc21,5,4350,20,1,-1,0,·,·,·
O=C(Nc1ccc2nc(-c3cccs3)c(-c3cccs3)nc2c1)N1CCOCC1,29,18209*,5,-4,41*,68*,39*,2,16
CC1CCCN(CC(=O)Nc2ccc(S(=O)(=O)N3CCCCC3)cc2)C1 (stereo not drawn),16,8667,9,-6,1,2,·,·,·
O=C(NC1CCCc2ccccc21)C1CCCC1 (stereo not drawn),?,4522,2,8,33*,-8,0,-2,-4
CC(Oc1ccc(Br)cc1)c1nc2c3ccccc3nc(=S)n2[nH]1 (stereo not drawn),36*,3418,12,-3,-2,4,-1,-4,-2
O=C(NCc1cccc(Cl)c1)N1CCN(S(=O)(=O)c2ccccc2F)CC1,69*,3551,26,8,-7,6,0,-7,4
COc1ccc(-c2ccnc(SCC(=O)c3ccc(OC)c(OC)c3)n2)cc1,-11,2048,16,3,0,-1,·,·,·
CCOC(=O)C1CCN(C(c2cc3ccc(C)c(C)c3[nH]c2=O)c2nnnn2C2CCCCC2)CC1 (stereo not drawn),38*,60118*,10,-21,12,33*,-2,-5,-4
CCc1ccc(-c2cc(C(F)(F)F)n3nc(C(=O)Nc4c(C)nn(Cc5ccccc5Cl)c4C)cc3n2)s1,17,21126*,2,-6,29,?,5,3,4
C=CCn1c(SCC(=O)Nc2nc(C)cs2)nnc1C(CO)NC(=O)c1ccccc1 (stereo not drawn),30,4560,0,-1,1,2,-1,2,-3
CCOc1cc(CNCCc2ccccc2F)ccc1OC,83*,3522,21,6,13,10,0,-5,-4
SMILES,BoNT F protease,Bead autofluor,VHR inh abs,MazF activator,Anthrax LF prot,BoNT-A LC inh2,BoNT-A LC CP1,BoNT-F LC CP1,LF protease CP1
COC(=O)c1cccc(S(=O)(=O)N2CCCC2)c1,2,2380,-5,2,-2,0,·,·,·
O=[N+]([O-])c1ccccc1/C=C/CN1CCSCC1,?,3131,6,4,10,3,·,·,·
COc1ccc(NC(=O)c2cc(C)nn2-c2ccccc2)cc1,-9,3925,7,1,-9,-4,·,·,·
CN(C)S(=O)(=O)N1CCN(C(=O)c2ccccc2)CC1,-5,4505,16,3,6,2,·,·,·
CCCOc1ccc(/C=c2\sc3ncnn3c2=O)cc1,1,4162,16,2,-4,1,·,·,·
COc1cccc(C(=O)NCc2ccc3c(c2)cc(C)n3C)c1,-83,1285,10,6,-50,75*,3,-3,-1
Cc1cc(C)n2nc(C(=O)Nc3c(C)nn(Cc4ccc(F)cc4)c3C)cc2n1,4,4003,17,-4,-3,-1,-2,2,1
Cc1cc2cc(CNC(=O)CC(C)C)ccc2n1C,13,17533*,55*,0,34*,31*,0,-7,-2
COc1ccc(CNC(=O)c2cccc(NC(=O)c3ccccc3)c2)cc1,40*,2804,26,-18,0,4,0,-7,-2
Nc1nc2ccccc2nc1N1CCCC1,42*,11493,25,-12,1,32*,-1,1,1
Cc1cc(C(=O)O)sc1C,36*,7884,25,-13,3,6,-1,-3,-4
COc1cccc(/C=C/C(=O)N(C)CC(=O)Nc2ccc(Cl)c(C(F)(F)F)c2)c1,·,·,·,-3,·,·,·,·,·
COc1cc(CC(NC(C)=O)C(=O)NC2CCN(C(=O)c3ccc(C)cc3)CC2)cc(OC)c1 (stereo not drawn),43*,2861,6,10,5,0,-1,-5,0
CCNc1nc(NCC)n2c(SCC(=O)Nc3ccc(C)c(C)c3)nnc2n1,37*,?,·,0,1,16,-1,-3,0
Cc1cnc(NC(=O)c2ccc(-c3nc4ccccc4s3)o2)s1,0,3621,28,-11,25,34*,4,-12,2
O=C(Nc1ccnn1C1CCN(C(=O)c2cccc(Cl)c2)CC1)C1CC1,-2,5688,-15,5,0,2,·,·,·
O=C(NCCCNCc1ccccc1)c1ccncc1,-4,10365,8,-5,-2,0,·,·,·
